# Experimental data published in the supplement of paper PMC6555819.
# What was measured:
# Assay in all cases: PBM binding z-score (relative to random genomic background probes); higher = stronger binding; sequences stand for … in GC…GCGATTGACAGCGTAGAATGAAGG
# [1] = test system: FXR:RXRa (NR concentration 270 nM, RXRa partner concentration 90 nM)
# Procedure, shortened: (§1)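 Binding z-scores take random background probes as their reference. They come from custom Agilent 4×180K protein-binding microarrays incubated 1 h with ligand-free nuclear receptor dimers, with antibodies against each partner (one per run) detecting binding. Scanned fluorescence was regression-normalized.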
# [2] = test system: LXRa:RXRa (NR concentration 270 nM, RXRa partner concentration 90 nM)
# Procedure, shortened: as §1
# [3] = test system: LXRa homodimer (NR concentration 270 nM)
# Procedure, shortened: as §1
# [4] = test system: LXRb:RXRa (NR concentration 270 nM, RXRa partner concentration 90 nM)
# Procedure, shortened: as §1
# [5] = test system: LXRb homodimer (NR concentration 270 nM)
# Procedure, shortened: as §1
# [6] = test system: PPARa:RXRa (NR concentration 270 nM, RXRa partner concentration 90 nM)
# Procedure, shortened: as §1
# [7] = test system: PPARg:RXRa (NR concentration 180 nM, RXRa partner concentration 90 nM)
# Procedure, shortened: as §1
# [8] = test system: PPARg:RXRa 270nM:90nM, anti-RXR (NR concentration 270 nM, RXRa partner concentration 90 nM)
# Procedure, shortened: as §1
# [9] = test system: PPARg:RXRa 30nM:10nM, anti-RXR (NR concentration 30 nM, RXRa partner concentration 10 nM)
# Procedure, shortened: as §1
# [10] = test system: PPARg:RXRa 90nM:30nM, anti-RXR (NR concentration 90 nM, RXRa partner concentration 30 nM)
# Procedure, shortened: as §1
# [11] = test system: PPARg:RXRa DBDmut IVT, anti-RXR (DBD mutation: RXRa K156A/R161A, NR concentration 270 nM, RXRa partner concentration 90 nM)
# Procedure, shortened: as §1
# [12] = test system: PPARg:RXRa IVT, anti-PPARg (NR concentration 270 nM, RXRa partner concentration 90 nM)
# Procedure, shortened: as §1
# [13] = test system: PPARg DBDmut:RXRa IVT, anti-PPARg (DBD mutation: PPARg1 K132A/R137A, NR concentration 270 nM, RXRa partner concentration 90 nM)
# Procedure, shortened: as §1
# [14] = test system: PPARg DBDmut IVT, anti-PPARg (DBD mutation: PPARg1 K132A/R137A, NR concentration 270 nM)
# Procedure, shortened: as §1
# [15] = test system: PPARg homodimer (NR concentration 180 nM)
# Procedure, shortened: as §1
# [16] = test system: PXR:RXRa (NR concentration 270 nM, RXRa partner concentration 90 nM)
# Procedure, shortened: as §1
# [17] = test system: PXR homodimer (NR concentration 270 nM)
# Procedure, shortened: as §1
# [18] = test system: RARa:RXR (NR concentration 270 nM, RXRa partner concentration 90 nM)
# Procedure, shortened: as §1
# [19] = test system: RARa homodimer (NR concentration 270 nM)
# Procedure, shortened: as §1
# [20] = test system: RARb:RXRa (NR concentration 270 nM, RXRa partner concentration 90 nM)
# Procedure, shortened: as §1
Sequence,PBM binding z-score [1],PBM binding z-score [2],PBM binding z-score [3],PBM binding z-score [4],PBM binding z-score [5],PBM binding z-score [6],PBM binding z-score [7],PBM binding z-score [8],PBM binding z-score [9],PBM binding z-score [10],PBM binding z-score [11],PBM binding z-score [12],PBM binding z-score [13],PBM binding z-score [14],PBM binding z-score [15],PBM binding z-score [16],PBM binding z-score [17],PBM binding z-score [18],PBM binding z-score [19],PBM binding z-score [20]
ACTATTAGTTGGGACGAGGGCAACCGATAGGTTG,0.251,0.126,-0.235,0.0169,0.305,0.354,0.695,0.305,0.0129,0.225,-0.0902,0.659,0.777,0.502,0.934,0.478,0.579,0.451,0.563,1.03
ATCTCTTGGTAACAAGTTCAGTGAAAGAGAGGAC,0.45,0.448,0.452,0.565,0.787,0.547,-0.00548,0.156,0.0559,0.28,-0.454,0.272,0.927,1.13,0.303,1.67,1.14,0.676,0.0703,1.37
ACTACAGGGTCACTAGGCCAGAGTAGGTACGAAT,6.17,3.51,-0.237,3.18,0.0917,5.65,7.54,5.96,2.62,5.05,3.3,5.46,1.45,0.752,2.24,2.67,0.0574,3.53,0.377,4.19
ACTTACGGGTCAACGAGGTTATAGCTCGCGTATA,7.28,5.05,0.77,4.4,0.524,5.72,5.51,5.57,2.36,4.17,3.43,4.16,1.04,0.353,3.06,5.45,2.82,5.16,0.0894,4.36
